# Results filed as inconclusive are left out. The source made the active and inactive calls. The call rests on the fitted dose curve; in most records, active means well fitted cell-killing curve with a large enough effect; inconclusive means small, poorly fitted or top-dose-only effect, or effect the other way; inactive means no such curve, though single readings can be large or run the other way.
# Assay: Quantitative High-Throughput drug screen in 47 multiple myeloma cell lines against the NCATS MIPE library collection: LP1_DSMZ cell viability assay (AID 1918982); further: nearly all actives have a fitted effect of over 35% in size
# Conditions: LP1 myeloma viability, CellTiter-Glo ATP luminescence, 48 h; series mostly up to 45.8 µM; viability (% of control): at the top concentration
# Excerpt: PI: Beverly A. Mock Ph.D.
# Laboratory of Cancer Biology and Genetics,
# Center for Cancer Research, National Cancer Institute,
# National Institute of Health, Bethesda, Maryland
# Drug resistance and disease progression are common in multiple myeloma (MM) patients, underscoring the need for new therapeutic combinations. […] We hypothesized that effective combinations would reduce MYC expression and enhance p16 activity. […] These preclinical data identify potentially useful drug combinations for evaluation in drug-resistant MM and reveal potential mechanisms of combined drug sensitivity.
# Described herein is the primary MIPE qHTS used to cherrypick compounds. Validated compounds were then further tested for potential synergistic activiy.
# [1] Peat TJ, Gaikwad SM, Dubois W, Gyabaah-Kessie N, Zhang S, Gorjifard S, Phyo Z, Andres M, Hughitt VK, Simpson RM, Miller MA, Girvin AT, Taylor A, Williams D, D'Antonio N, Zhang Y, Rajagopalan A, Flietner E, Wilson K, Zhang X, Shinn P, Klumpp-Thomas C, McKnight C, Itkin Z, Chen L, Kazandijian D, Zhang J, Michalowski AM, Simmons JK, Keats J, Thomas CJ, Mock BA. Drug combinations identified by high-throughput screening promote cell cycle transition and upregulate Smad pathways in myeloma. Cancer Lett. 2023 Aug 1;568:216284. doi: 10.1016/j.canlet.2023.216284. Epub 2023 Jun 24. PMID: 37356470; PMCID: PMC10408729.
# SEQUENCE No. (e.g., 1, 2, 3, etc.); […] (e.g., Cells, Incubation, Reagent, etc.); VALUE and DESCRIPTION.
# 1; Cells; 5 uL; white, solid bottom 1536-well Greiner assay plate.
# 2; Compounds; 23 nL; Kalypsis pin tool (Wako USA) equipped with a 1536-well pin head to transfer to the assay plates.
# 3; Incubation; 48 hours; 37C incubation.
# 4; Reagent;5uL; CellTiter Glo (Promega).
# 5; Detector; 425V; Luminescence; Viewlux PerkinElmer.
# NOTES (numbers refer to Sequence numbers above)
# 1. The cell-based screening methods employed in this study were like those previously published. Briefly, the corresponding myeloma cell lines were screened in 1,536-well plates with 500 cells, 5-uL per well for inhibition of cell viability (assessed by measuring ATP levels with CellTiterGlo).
# 2. NCATS MIPE 4.0 library of approved and investigational drugs were added using the Kalypsis pin tool. Wells treated with DMSO only for 100% viability and media only for 0% viability were used as controls.
# 3. The assay plates were covered and incubated for 48 hours in a 37C, 5% CO2 incubator with controlled humidity.
# 4. After 48 hours, CellTilter-GloTM luminescent substrate mix (Promega) reagent was added to the assay plate and plates we incubated for 5 min at room temperature.
# 5. Signal was measured as median relative luminescence units on a ViewLux (PerkinElmer) multiplate reader.
# [1] Heske CM, Davis MI, Baumgart JT, Wilson K, Gormally MV, Chen L, Zhang X, Ceribelli M, Duveau DY, Guha R, Ferrer M, Arnaldez FI, Ji J, Tran HL, Zhang Y, Mendoza A, Helman LJ, Thomas CJ. Matrix Screen Identifies Synergistic Combination of PARP Inhibitors and Nicotinamide Phosphoribosyltransferase (NAMPT) Inhibitors in Ewing Sarcoma. Clin Cancer Res. 2017 Dec 1;23(23):7301-7311. doi: 10.1158/1078-0432.CCR-17-1121. Epub 2017 Sep 12. PMID: 28899971; PMCID: PMC6636827.
# Potency means the concentration at half of the fitted maximal effect.
SMILES,Potency,viability (% of control)
COc1c(C)c2c(c(O)c1CC=C(C)CCC(=O)OCCN1CCOCC1)C(=O)OC2,6.62 µM (active),
CCn1c(-c2nonc2N)nc2cncc(CNC3CCNCC3)c21,,89.1% (inactive)
Cn1cnc(-c2cc3nccc(Oc4ccc(NC(=S)NC(=O)Cc5ccccc5)cc4F)c3s2)c1,16.6 µM (active),
OC(c1cc(C(F)(F)F)nc2c(C(F)(F)F)cccc12)C1CCCCN1 (stereo not given),18.7 µM (active),
CN1CCN(c2cccc(Nc3nc4c(-c5ccc(S(C)(=O)=O)cc5)cccn4n3)c2)CC1,14.8 µM (active),
COc1nccc(-c2c(-c3ccc(F)cc3)ncn2C2CCNCC2)n1,,77.4% (inactive)
O=C1CCCC(=O)C1C(=O)c1ccc(C(F)(F)F)cc1[N+](=O)[O-],,86.6% (inactive)
NS(=O)(=O)c1cc(Cl)c(Cl)c(S(N)(=O)=O)c1,,95.6% (inactive)
C[C@@H]1O[C@@H](O[C@H]2CC[C@@]3(C)[C@H](CC[C@@H]4[C@H]3C[C@@H](O)[C@]3(C)[C@@H](C5=CC(=O)OC5)CC[C@]43O)C2)C[C@H](O)[C@@H]1O[C@H]1C[C@H](O)[C@H](O[C@H]2C[C@H](O)[C@@H](O)[C@@H](C)O2)[C@H](C)O1 (stereo in doubt),0.121 µM (active),
O=c1[nH]nc(OCCCc2ccc(Cl)cc2)c(NCc2cccnc2)c1Br,14.8 µM (active),
CN(C)CCCNC(=O)c1ccc(-c2cc(O)c3ncccc3c2)cc1,8.33 µM (active),
CCC=CC[C@H]1C(=O)CC[C@@H]1CC(=O)OC,,112% (inactive)
Cc1csc(-c2nnc(Nc3ccc(Oc4ncccc4-c4ccnc(N)n4)cc3)c3ccccc23)c1,20.9 µM (active),
Cc1cnc(-c2cc(N3CCN(C(=O)CCS(C)(=O)=O)CC3)ncc2Cl)c(C)c1,,123% (inactive)
Cc1cnc(Nc2cccc(CN3CCOCC3)c2)nc1Nc1cccc(S(=O)(=O)NC(C)(C)C)c1,14.8 µM (active),
CCC(C)SSc1ncc[nH]1 (stereo not given),8.33 µM (active),
COc1ccc(-c2cc(=O)c3c(O)cc(O[C@@H]4O[C@H](CO[C@@H]5O[C@@H](C)[C@H](O)[C@@H](O)[C@@H]5O)[C@@H](O)[C@H](O)[C@@H]4O)cc3o2)cc1O,,106% (inactive)
CC(=O)N1CCN(c2ccc(OCc3nn(C)c(C)c3-c3cccc4c(CCCOc5cc(C)c(Cl)c(C)c5)c(C(=O)O)n(Cc5cccnc5)c34)cc2)CC1,,76.5% (inactive)
CN1CCN2c3ncccc3Cc3ccccc3C2C1 (stereo not given),,103% (inactive)
CN(C)N=Nc1nc[nH]c1C(N)=O,,116% (inactive)

SMILES,Potency,viability (% of control)
CN(C)CCN(C)C(=O)c1ccc(NC(=O)Nc2ccc(-c3nc(N4CCOCC4)c4ccn(CC(F)(F)F)c4n3)cc2)cc1,0.166 µM (active),
Cc1ccc(S(=O)(=O)OCC(=O)Nc2ccc(C(=O)O)c(O)c2)cc1,,84.2% (inactive)
Nc1[nH]nc2nnc(-c3c(-c4ccccc4)nn4ccccc34)cc12,,83% (inactive)
CN[C@@H](C)[C@H]1[C@H](O)C[C@@]2(C)[C@@H]3CC[C@H]4C(C)(C)[C@@H](NC)CC[C@@]45C[C@@]35CC[C@]12C,,94.4% (inactive)
Cc1[nH]c(C=C2C(=O)Nc3ccc(S(=O)(=O)N(C)c4cccc(Cl)c4)cc32)c(C)c1C(=O)N1CCN(C)CC1,18.7 µM (active),
Cc1nc(C(=O)NCC(=O)O)c(O)c2ccc(Oc3ccccc3)cc12,,94.8% (inactive)
Cc1cccc(Nc2nc(N[C@@H]3CCCC[C@H]3N)ncc2C(N)=O)c1,18.7 µM (active),
CC(C)[C@H](O)C(=O)N[C@@H](C)C(=O)N[C@@H]1C(=O)N(C)CCc2ccccc21,,96.3% (inactive)
O=C(CO)N1CCC(c2[nH]nc(-c3ccc(Cl)cc3)c2-c2ccncn2)CC1,,89.7% (inactive)
CCOC(=O)N1CCN([N+]([O-])=NOc2cc(ON=[N+]([O-])N3CCN(C(=O)OCC)CC3)c([N+](=O)[O-])cc2[N+](=O)[O-])CC1,33.2 µM (active),
CC1(C)C(N(O)C(=O)Nc2ccc(Cl)cc2)N(c2ccc(Cl)cc2)C(=O)N1CC(=O)NN=CC=Cc1ccc([N+](=O)[O-])o1 (stereo not given),16.6 µM (active),
CC(C)(F)C[C@H](N[C@@H](c1ccc(-c2ccc(S(C)(=O)=O)cc2)cc1)C(F)(F)F)C(=O)NC1(C#N)CC1,,87.9% (inactive)
Cc1c(C(=O)Nc2ccc(N3C[C@@H](C)O[C@@H](C)C3)nc2)cccc1-c1ccc(OC(F)(F)F)cc1,9.35 µM (active),
CS(=O)(=O)c1ccc(C2=C(c3ccccc3)C(=O)OC2)cc1,,109% (inactive)
Nc1ccn([C@@H]2O[C@H](CO)[C@@H](O)[C@H]2O)c(=O)n1,,118% (inactive)
CN(C)CC[C@H](CSc1ccccc1)Nc1ccc(S(=O)(=O)NC(=O)c2ccc(N3CCN(Cc4ccccc4-c4ccc(Cl)cc4)CC3)cc2)cc1[N+](=O)[O-],23.5 µM (active),
CCCC1OC2C[C@@H]3[C@H]4CCC5=CC(=O)C=C[C@]5(C)[C@H]4C(O)C[C@]3(C)[C@]2(C(=O)CO)O1 (stereo not given in full),0.0066 µM (active),
CC1=C(C(=O)Nc2cc3cn[nH]c3cc2F)C(c2ccc(C(F)(F)F)cc2)CC(=O)N1 (stereo not given),,102% (inactive)
N[C@@H](CC(=O)N1CCn2c(nnc2C(F)(F)F)C1)Cc1cc(F)c(F)cc1F,,115% (inactive)
COc1cc2nccc(Oc3ccc(NC(=O)Nc4ccc(F)cc4F)c(F)c3)c2cc1OC,9.35 µM (active),

# — PubChem BioAssay (NCATS)
